Results on 29 compounds are retold here after ChEMBL document CHEMBL1157539, “Thousands of chemical starting points for antimalarial lead identification” (Nature, 2010).

Holding throughout (assay type): functional
The test system of assay [1] is Plasmodium falciparum. Description: GSK_TCMDC: Inhibition of Plasmodium falciparum 3D7 in whole red blood cells, using parasite LDH activity as an index of growth. Test compounds present at 2uM.
For assay [2], the system named is Plasmodium falciparum. Description: GSK_TCMDC: Inhibition of Plasmodium falciparum Dd2 in whole red blood cells, using parasite LDH activity as an index of growth. Test compounds present at 2uM.
The test system of assay [3] is HepG2. Description: GSK_TCMDC: Percent inhibition of human HepG2 cell line. Test compounds present at 10uM.

In the case of `O=C(N[C@H](CC1CCCCC1)C(=O)NC1CCCc2ccccc21)c1ccc(O)c(-c2cccc([N+](=O)[O-])c2)c1` (some centres not stated), the Inhibition in assay [1] is reported as 99%; in assay [2], 98%; in assay [3], 0%.

`CC1CCCC(Nc2noc(-c3sccc3Br)n2)C1` (configuration not stated): the values for the Inhibition in assay [1], in assay [2] and in assay [3] were 100%, 99% and 7%, respectively.

Take `CS(=O)(=O)N(CC(O)Cn1c2ccc(Cl)cc2c2cc(Cl)ccc21)c1ccccc1` (configuration not stated): the results for the Inhibition in assay [1], in assay [2] and in assay [3] were 100%, 98% and 2%, respectively.

With `O=C1C(c2ccccc2)=C(Nc2ccc(OC(F)(F)F)cc2)c2ccccc21`, the Inhibition in assay [1] came to 96%; in assay [2], 96%; in assay [3], 18%.

`Cc1ccc(S(C)(=O)=O)cc1/C=C/C(=O)O`: the Inhibition in assay [1] turned out to be 96%; in assay [2], 1%; in assay [3], 0%.

On to `COc1cccc(C(=O)Nc2nonc2-c2ccc(OC)c(OC)c2)c1`, for which the figures for the Inhibition in assay [1], in assay [2] and in assay [3] were 97%, 50% and 7%, respectively.

Consider `O=C(Nc1cccc(Cl)c1)N[C@H]1CCN(Cc2ccc(OCCCN3CCCCC3)cc2)C1`, for which the Inhibition was found to be 99% in assay [1], 0% in assay [2] and 15% in assay [3].

For `CCNc1cc(C(=O)N[C@@H](Cc2ccccc2)[C@H](O)CN[C@@H]2CCc3ccccc32)cc(N2CCCCS2(=O)=O)c1`, the Inhibition in assay [1] is 98%; in assay [2], 97%; in assay [3], 0%.

As to `Cc1cc(-c2cc3nc4c(c(O)n3n2)CCCC4)c(C)o1`, the Inhibition in assay [1] is reported as 94%; in assay [2] it was 82%; in assay [3], 4%.

As for `COc1ccc(-c2cnc3[nH]cc(-c4ccncc4)c3c2)cc1OC`, the Inhibition in assay [1] was 98%; in assay [2], 97%; in assay [3] it was 52%.

As to `CN1CCCC(CN2CCN(Cc3ccc(-c4ccc(-c5nc6ccccc6[nH]5)s4)cc3)CC2)C1.O=C(O)C(F)(F)F` (configuration not stated), the Inhibition in assay [1] is listed as 100%; in assay [2], 100%; in assay [3] it was 57%.

Regarding `COc1ccccc1-n1ccnc1SCC(=O)Nc1cccc(C(F)(F)F)c1`, the Inhibition is 95% in assay [1], 96% in assay [2] and 1% in assay [3].

In the case of `CN(C)[C@@H]1C(O)=C(C(N)=O)C(=O)[C@@]2(O)C(O)=C3C(=O)c4c(O)ccc(C#Cc5ccccn5)c4C[C@H]3C[C@@H]12.Cl`, the values for the Inhibition in assay [1], in assay [2] and in assay [3] were 92%, 75% and 17%, respectively.

Take `CC(O)C(=O)O.CCOc1ccc2nc3cc(N)ccc3c(N)c2c1`: the Inhibition in assay [1] was found to be 98%; in assay [2] it was 70%; in assay [3] it was 8%.

On to `CC(C)(C)c1ccc(NC(=O)c2cccc(CN3CCCN(CC4CCCCC4)CC3)c2)cc1.O=C(O)C(F)(F)F`, for which the results for the Inhibition in assay [1], in assay [2] and in assay [3] were 93%, 47% and 97%, respectively.

With `O=C(Nc1nccs1)c1cc(-c2cccnc2)nc2ccc(Br)cc12`, the Inhibition in assay [1] amounted to 100%; in assay [2] it was 79%; in assay [3] it was 7%.

As to `CC(C)CCN1CCCN(Cc2ccc(C(=O)Nc3ccc(Cl)cc3)cc2)CC1.O=C(O)C(F)(F)F`, the Inhibition in assay [1] is 94%; in assay [2], 15%; in assay [3], 46%.

In the case of `COc1ccc(NC(=O)Nc2ccc(C)c(-c3ccc(C(=O)Nc4ccncc4)cc3)c2)cc1`, the values for the Inhibition in assay [1], in assay [2] and in assay [3] were 99%, 50% and 39%, respectively.

As to `COc1ccc(C(=O)NCc2ccc(N)nc2C)cc1Nc1ncc(-c2cccc(N(C)C)c2)cn1`, the results for the Inhibition in assay [1], in assay [2] and in assay [3] were 89%, 68% and 9%, respectively.

Consider `COc1cccc2c1CCN(CCN1CCC(CNC(=O)c3ccc(-c4ccc(C#N)cc4)cc3)CC1)C2`, for which the results for the Inhibition in assay [1], in assay [2] and in assay [3] were 99%, 98% and 57%, respectively.

As to `CC(C)NCc1ccc(-c2cccc(NC(=O)c3cccc(Cl)c3)c2)cc1.O=C(O)C(F)(F)F`, the Inhibition was 100% in assay [1], 87% in assay [2] and 24% in assay [3].

With `N=c1[nH]c2cccc3ccc4cccc1c4c32`, the Inhibition amounted to 100% in assay [1], 69% in assay [2] and 26% in assay [3].

Take `CCCN1CCN(CCCNc2c3ccccc3nc3ccccc23)CC1.Cl`: the values for the Inhibition in assay [1], in assay [2] and in assay [3] were 99%, 0% and 36%, respectively.

As for `CN1CCCN(Cc2ccc(-c3cccc(NC(=O)c4cccc(F)c4)c3)cc2)CC1.O=C(O)C(F)(F)F`, the Inhibition in assay [1] stood at 91%; in assay [2] it was 12%; in assay [3], 28%.

For `FC(F)(F)c1ccc2[nH]c(-c3ccc(-c4cccc(CNCC5CCCO5)c4)s3)nc2c1.O=C(O)C(F)(F)F` (configuration not stated), the Inhibition stood at 99% in assay [1], 99% in assay [2] and 37% in assay [3].

For `CCN(CC)CCCN(C(=O)c1cc2c(C)nn(-c3ccccc3)c2s1)c1nc(-c2ccc(OC)cc2)cs1.Cl`, the Inhibition in assay [1] came to 89%; in assay [2], 32%; in assay [3] it was 12%.

As to `Cc1cc2ncn(-c3nccc(NCc4ccc(F)cc4)n3)c2cc1C.O=C(O)C(F)(F)F`, the Inhibition in assay [1] is 98%; in assay [2] it was 83%; in assay [3], 10%.

With `CNC(=O)c1cnc(Nc2ccc(N3CCN(C)CC3)cc2)nc1Nc1ccccc1OC.O=C(O)C(F)(F)F`, the Inhibition worked out at 100% in assay [1], 84% in assay [2] and 8% in assay [3].

`COc1ccc(OCCON)cc1.Cl`: the Inhibition was determined as 98% in assay [1], 0% in assay [2] and 0% in assay [3].
